Pf Dd2 inh = P. falciparum Dd2 growth inhibitors, primary screen, SYBR Green fluorescence, single dose replicates; 72 h; active compounds read low; activity change, % at 10 µM; actives 2.3% (n = 94,000); AID 1159554, 2015; in the data active = activity change below about -80%; inconclusive = no clear call, values can overlap the other calls
C diff HTS = C. difficile growth inhibitors, primary screen, HTS | AID 1259249, 2017 | actives 0.25% (n = 86,000) | Clostridium difficile clinical isolate growth, OD600, 24 h; active compounds read low | growth activity, negative = inhibition, % at 16 µg/mL (by protocol);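 active = mean growth activity at or below -80% and every replicate also at or below -80%; inconclusive = mean at or below -80% but some replicate above -80%; inactive = mean growth activity above -80%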
T cruzi growth-1 = T. cruzi intracellular proliferation inhibitors, primary screen, cell-based, beta-gal Tulahuen parasites, NIH3T3 host, luminescence; T. cruzi beta-gal in NIH3T3, GalScreen luminescence, 90 h; inhibition, % at 8.34 µM; actives 5.9% (n = 77,000); AID 624255, 2012;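 active = mean inhibition above about 93%, with at least 55% of replicates each passing it, limit read from the data, passing the limit was not always enough; inconclusive = only one of those two conditions holds; inactive = neither condition holds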
T cruzi growth-2 = T. cruzi intracellular proliferation inhibitors, confirmation, cell-based, NIH3T3 host, beta-gal parasite, luminescence, cherry-pick | T. cruzi beta-gal in NIH3T3, GalScreen luminescence, 90 h | AID 651739, 2012 | inhibition, % at 8.35 µM | shares compounds with T cruzi growth-1 | actives 72% (n = 5,600);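 active = mean replicate inhibition above about 95% and at least 55% of replicates individually reaching it, limit read from the data; inconclusive = only one of the two criteria is met; inactive = neither criterion is met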
T cruzi growth-3 = inhibitors of intracellular T. cruzi replication, confirmation, NIH3T3 host cells, beta-gal parasites, cherry-pick, set 2. shares compounds with T cruzi growth-1. T. cruzi beta-gal in NIH3T3, GalScreen luminescence, 90 h. inhibition, % at 2.09 µM. actives 21% (n = 5,600). AID 651740, 2012;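 active = mean inhibition above about 95%, with at least 55% of replicates also reaching it, limit read from the data; inconclusive = meets just one of the two conditions; inactive = meets neither condition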
3T3 cytotox = cytotoxicity in mouse NIH/3T3 fibroblasts, confirmation, cytotoxicity control for T. cruzi proliferation inhibitor project, cell-based, cherry-pick, single point; shares compounds with T cruzi growth-1; NIH/3T3 viability, CellTiter-Glo ATP luminescence, 90 h; actives 14% (n = 5,600); cytotoxicity (signal decrease), % at 8.35 µM; AID 651742, 2012;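 active = mean signal decrease across replicates above about 35% based on untreated-well scatter, with enough replicates individually passing, limit read from the data; inconclusive = no rule stated though some were filed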
NIH3T3 tox 2 = NIH/3T3 fibroblast cytotoxicity, confirmation, cytotoxicity control, cell-based, cherry-pick, single point, set 2. actives 56% (n = 5,600). NIH/3T3 viability, CellTiter-Glo ATP luminescence, 90 h. shares compounds with T cruzi growth-1. inhibition, % at 24.9 µM;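 active = mean loss of cell viability signal at or above a set limit, and enough replicates individually reaching it; inconclusive = meets only the mean limit or only the replicate share; inactive = meets neither condition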
Numbers stand for hits; - = inactive; ? = inconclusive; . = no result shown; ! = repeats disagree. Compounds with a hit are over-represented: about 6.7% of the library has one in this group of screens.

SMILES	Pf Dd2 inh	C diff HTS	T cruzi growth-1	T cruzi growth-2	T cruzi growth-3	3T3 cytotox	NIH3T3 tox 2
C[C@@H]1CCCCO[C@H](CN(C)Cc2ccc(C(=O)O)cc2)[C@H](C)CN([C@H](C)CO)C(=O)c2cc(NC(=O)Nc3cccc4ccccc34)ccc2O1	-	-	-	.	.	.	.
CCS(=O)(=O)N[C@H]1C=C[C@@H](CC(=O)N2CCCCC2)O[C@@H]1CO	-	.	-	.	.	.	.
O=S(=O)(c1ccc(F)cc1)N1CC[C@H]2[C@H](CO)Nc3ccc(-c4ccccc4F)cc3[C@H]21	-	-	-	.	.	.	.
C[C@@H]1CN([C@@H](C)CO)C(=O)Cc2cc(NS(C)(=O)=O)ccc2O[C@H]1CN(C)Cc1ccc(C(=O)Nc2ccccc2N)cc1	-	-	-	.	.	.	.
CC(C)CC#Cc1ccc2c(c1)O[C@H](CN(C)Cc1ccccc1F)[C@H](C)CN([C@H](C)CO)S2(=O)=O	-	.	?	98	113	-	105
Cc1ccc(S(=O)(=O)N(C)C[C@@H]2Oc3ncc(C#CCC(C)C)cc3C(=O)N([C@H](C)CO)C[C@H]2C)cc1	-	-	121.6!	103.5	-	-	85.1
COc1cccc(S(=O)(=O)N(C)C[C@@H]2Oc3ncc(C#CC(C)C)cc3C(=O)N([C@@H](C)CO)C[C@H]2C)c1	-	-	-	.	.	.	.
COc1ccc(S(=O)(=O)N(C)C[C@@H]2OCCCC[C@@H](C)Oc3ccc(NC(=O)Nc4ccc5c(c4)OCO5)cc3C(=O)N([C@@H](C)CO)C[C@H]2C)cc1	-82	-	?	107	-	-	-
Cc1ccc(S(=O)(=O)N(C)C[C@@H]2Oc3c(NC(=O)Nc4ccc(F)cc4)cccc3C(=O)N([C@H](C)CO)C[C@@H]2C)cc1	-	-	-	.	.	.	.
C[C@H](CO)N1C[C@H](C)[C@@H](CN(C)CC2CCCCC2)Oc2ccc(NS(=O)(=O)c3ccc(F)cc3)cc2CC1=O	-	-	107	107	-	-	104
C[C@@H]1CCCCO[C@@H](CN(C)Cc2ccc(C(F)(F)F)cc2)[C@@H](C)CN([C@H](C)CO)C(=O)c2cc(NC(=O)Nc3cccc4ccccc34)ccc2O1	-	-	102	104	-	-	-
C[C@@H]1CN([C@@H](C)CO)C(=O)CCCn2nncc2CO[C@@H]1CN(C)C(=O)c1ccc2ccn(C)c2c1	-	-	-	.	.	.	.
C[C@@H]1CN([C@@H](C)CO)C(=O)Cc2cc(NC(=O)Nc3cccc4ccccc34)ccc2O[C@H]1CN(C)C(=O)Nc1ccc(F)cc1	-	-	-	.	.	.	.
CC(C)(C)[S@](=O)N1Cc2cc(C(=O)NCc3ccncc3)nc(-c3cccc(-c4ccc(C#N)cc4)c3)c2[C@@H]1CCO	-	.	99	103	-	-	?
COc1ccc(NC(=O)Nc2cccc3c2O[C@H](CN(C)S(=O)(=O)c2ccc(F)cc2)[C@H](C)CN([C@@H](C)CO)C3=O)cc1	-	-	-	.	.	.	.
O=C(C[C@H]1C=C[C@@H](NC(=O)CN2CCOCC2)[C@H](CO)O1)NCCc1ccncc1	-	-	.	.	.	.	.
COc1ccc2c3c([nH]c2c1)[C@@H](CO)N(C(=O)Nc1ccccc1F)CC31CCN(C(C)=O)CC1	-	-	.	.	.	.	.
C[C@H]1CCCCO[C@@H](CN(C)CC2CCCCC2)[C@@H](C)CN([C@@H](C)CO)C(=O)c2cc(NC(=O)Nc3ccc4c(c3)OCO4)ccc2O1	-81	-	99	?	109	41	106
Cc1noc(C)c1NC(=O)N(C)C[C@@H]1Oc2ccc(NC(=O)Cc3ccccc3)cc2C(=O)N([C@H](C)CO)C[C@H]1C	-	-	-	.	.	.	.
COc1cccc(S(=O)(=O)N2C[C@@H](O)COC[C@@H]3O[C@@H](CC(=O)NCCCN4CCOCC4)CC[C@H]32)c1	.	-	-	.	.	.	.
C[C@@H]1CCCCO[C@@H](CN(C)Cc2ccc(C(F)(F)F)cc2)[C@H](C)CN([C@@H](C)CO)C(=O)c2cc(NC(=O)Nc3cccc4ccccc34)ccc2O1	-	-	123	111	110	-	-
COc1ccc(NC(=O)Nc2ccc3c(c2)C(=O)N([C@H](C)CO)C[C@@H](C)[C@@H](CN(C)S(=O)(=O)c2ccc(OC)cc2)OCCCC[C@H](C)O3)cc1	-	-	-	.	.	.	.
C[C@@H]1CCCCO[C@H](CN(C)Cc2ccc(C(F)(F)F)cc2)[C@H](C)CN([C@@H](C)CO)C(=O)c2cc(NC(=O)Nc3cccc4ccccc34)ccc2O1	-	-	?	103	109	?	-
COc1ccc(NC(=O)Nc2ccc3c(c2)C(=O)N([C@@H](C)CO)C[C@H](C)[C@H](CN(C)C(=O)Nc2ccc(F)cc2)OCCCC[C@H](C)O3)cc1	-	-	-	.	.	.	.
CN1C(=O)c2cc(NC(=O)c3cnccn3)ccc2OC[C@@H]2O[C@@H](CC(=O)N[C@@H]3CCN(Cc4ccccc4)C3)CC[C@H]21	-	-	100.9	101.4	-	-	-
SMILES	Pf Dd2 inh	C diff HTS	T cruzi growth-1	T cruzi growth-2	T cruzi growth-3	3T3 cytotox	NIH3T3 tox 2
C[C@@H]1CN([C@@H](C)CO)S(=O)(=O)c2ccc(/C=C/c3ccccc3)cc2O[C@H]1CN(C)Cc1cncnc1	-89	-	121	112	97	54	61
C[C@@H]1CCCCO[C@H](CN(C)C(=O)Nc2ccc(F)cc2)[C@@H](C)CN([C@H](C)CO)C(=O)c2cc(NS(=O)(=O)c3cccs3)ccc2O1	-	-	-	.	.	.	.
Cc1ccccc1-c1ccc2c(c1)O[C@@H](CN(C)C(=O)c1ccccn1)[C@@H](C)CN([C@@H](C)CO)S2(=O)=O	-	-	.	.	.	.	.
C[C@@H]1CN([C@H](C)CO)C(=O)c2cccc(NC(=O)c3cnccn3)c2O[C@@H]1CN(C)Cc1ccc(Cl)c(Cl)c1	-	-	-	.	.	.	.
COc1ccc(C#Cc2ccc3c(c2)[C@@H]2[C@@H](CCN2S(=O)(=O)c2ccccc2C)[C@@H](CO)N3)cc1	-	-	97.3	109.0	-	-	55.3
COc1ccc(NC(=O)Nc2ccc3c(c2)C(=O)N([C@H](C)CO)C[C@@H](C)[C@@H](CN(C)Cc2ccc(C(F)(F)F)cc2)OCCCC[C@H](C)O3)cc1	-	-	99.7	-	108.1	-	-
C[C@@H]1CN([C@@H](C)CO)C(=O)c2cccc(NC(=O)C3CC3)c2O[C@@H]1CN(C)C(=O)NC1CCCCC1	-	-	-	.	.	.	.
CCCNC(=O)[C@H]1[C@H](CO)[C@H]2Cn3c(ccc(/C=C/c4ccccc4)c3=O)[C@@H]1N2C(C)=O	-	-	-	.	.	.	.
C[C@@H]1CN([C@H](C)CO)C(=O)c2cc(NC(=O)C3CCCCC3)ccc2O[C@@H](C)CCCCO[C@H]1CN(C)C(=O)Nc1ccc(C(F)(F)F)cc1	-	-	-	.	.	.	.
O=C(C[C@@H]1C[C@H]2c3cc(NC(=O)c4ccc5c(c4)OCO5)ccc3O[C@H]2[C@H](CO)O1)NCc1cc(F)ccc1F	-	.	-	.	.	.	.
C[C@@H]1CN([C@@H](C)CO)C(=O)CCCn2nncc2CO[C@@H]1CN(C)C(=O)NC1CCCC1	-	-	?	-	-	-	-
O=C(C[C@@H]1CC[C@H]2[C@@H](COC[C@@H](O)CN2CCC(F)(F)F)O1)N1CCC(Cc2ccccc2)CC1	-	-	-	.	.	.	.
CCNC(=O)C[C@H]1CC[C@@H]2[C@@H](COc3ccc(NC(=O)Nc4ccccc4OC)cc3C(=O)N2C)O1	-	-	-	.	.	.	.
C[C@@H]1CN([C@H](C)CO)S(=O)(=O)c2ccc(-c3cncnc3)cc2O[C@@H]1CN(C)C	-	-	-	.	.	.	.

High-throughput results: PubChem, Broad Institute
